Mito fusion yeast – blocks mitochondrial division or promotes mitochondrial fusion | S. cerevisiae fusion-defective mutant growth rescue, CellTiterGlo 48 h | Potency, µM (doses to about 46.1 µM), inactives show top-dose growth rescue (activation), actives largely listed as activators | 320,000 compounds, 0.23% hits; further: % of control where 0% means no effect; nearly all actives have a fitted effect of over 45% in size
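Temperature-sensitive fusion-defective S. cerevisiae (e.g. fzo1-1, mgm1-5) were grown with compound in YPEG medium (3% ethanol, 3% glycerol) for 48 hours at 37C. Growth rescue was measured as viability by CellTiterGlo luminescence after 10 minutes at ambient.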
FUS yeast rescue – FUS proteinopathy suppression in yeast. S. cerevisiae FUS-expressing, growth rescue, OD600, 24 h. Potency, µM (doses to about 76.6 µM), usual class: activators. 390,000 compounds, 0.24% hits. AID 1347120;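 further: plate controls were DMSO vehicle for no effect and reference control for full effect; nearly all actives have a fitted effect of over 55% in size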
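Galactose (2%) drives FUS expression in yeast precultured in raffinose; seeding density OD 0.005. Test compounds incubated 24hr at 30C and 99% humidity before absorbance at 600 nm was measured.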
TDP43 rescue – rescues yeast growth from TDP-43 toxicity. 410,000 compounds, 1.8% hits. Potency, µM (titrated, usually from 46.1 µM), for the others: at the top dose growth rescue (activation), hits mostly activators. AID 652104. TDP-43 expressing yeast growth rescue, BacTiter-Glo, 24 h; further: % of control where 0% means no effect; nearly all actives have a fitted effect of over 50% in size
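Luminescence from BacTiter-Glo reports growth of TDP-43-expressing yeast after 24 hr at 30 deg C with compound. Cells were raffinose-pregrown to mid-log, then seeded in galactose medium at OD600=0.02.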
Abeta rescue – restores growth of yeast expressing A-beta42 peptide; 410,000 compounds, 0.063% hits; Potency, µM (series often up to 46.1 µM), usual class: activators; yeast expressing A-beta42, growth rescue, OD600, 48 h; response scale: 0% DMSO, 100% iron-clioquinol control; AID 1347071; further: nearly all actives have a fitted effect of over 55% in size
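Yeast growth medium received pinned compounds, then yeast cells expressing toxic A-beta were added; plates incubated at 30 C for 48 hr. Growth read as absorbance at 600 nm, normalized to DMSO and equimolar FeCl3 plus clioquinol controls.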
aSyn yeast inh – rescues yeast growth from alpha-synuclein toxicity. Yeast expressing alpha-synuclein, growth rescue, BacTiter-Glo, 24 h. Potency, µM (highest dose often 46.1 µM), for inactives: at the top dose growth rescue (activation), most hits filed as activators. 370,000 compounds, 0.14% hits. AID 652106; further: % of control where 0% means no effect; nearly all actives have a fitted effect of over 65% in size
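Readout is rescue of growth in alpha-synuclein-expressing yeast, so inhibitors of toxicity appear as activators. Growth after 24 hr at 30 deg C in galactose medium is quantified by luminescence.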
Starred values were filed as active, the others as inactive. Compounds with a hit are over-represented: about 2.2% of the library has one in this group of screens. The call rests on the fitted dose curve; in most records, active means well fitted curve in the direction sought with a large enough effect; inconclusive means small, poorly fitted or top-dose-only effect, or another doubt; inactive means no such curve, though single readings can be large; an effect the other way counts as inactive or inconclusive. Potency means the concentration at half of the fitted maximal effect.

Screening CCOc1ccccc1C(=O)Nc1cccc2ccccc12 returned Mito fusion yeast 3.7%, FUS yeast rescue inactive, TDP43 rescue inconclusive, Abeta rescue inactive and aSyn yeast inh 3.5%.
Screening COc1cc(C(O)c2nc(-c3csc4ccccc34)cs2)ccc1F (stereo not given) returned FUS yeast rescue inactive, TDP43 rescue 20µM*, Abeta rescue inconclusive and aSyn yeast inh inconclusive.
For CCC(C)(C)n1nnnc1C(c1cc2cc(C)cc(C)c2[nH]c1=O)N1CCCC1 (stereo not given) the results were Mito fusion yeast -3.8%, FUS yeast rescue 25.1µM*, TDP43 rescue -15.8%, Abeta rescue inactive and aSyn yeast inh -3.0%.
For Cn1ncc(C(=O)Nc2ccc(OC(F)(F)F)cc2)c1-n1cccc1 the results were Mito fusion yeast 1.3%, FUS yeast rescue inactive, TDP43 rescue 12.6µM*, Abeta rescue inactive and aSyn yeast inh 8.8%.
`CN(C)c1ccc(-c2nn3c(-c4ccco4)nnc3s2)cc1` gave FUS yeast rescue inactive.
O=C1CCCN1CCCNS(=O)(=O)c1ccccc1 was read as Mito fusion yeast 0.6%, FUS yeast rescue inactive, TDP43 rescue 1.12µM*, Abeta rescue inactive and aSyn yeast inh inconclusive.
Screening C[C@@H](NC(=O)c1[nH]cnc1C(=O)Nc1ccccc1)c1ccccc1 returned Mito fusion yeast -12.0%, FUS yeast rescue inactive, TDP43 rescue 22.4µM*, Abeta rescue inactive and aSyn yeast inh -7.0%.
Screening COCCCN1C(=O)[C@H](CC(=O)N2CCCCC2)[C@]2(C(=O)OC)CCCCC=C12 returned FUS yeast rescue inactive.
COc1ccc(CCNC(=O)CCN2C(=O)COc3ccccc32)cc1OC was read as Mito fusion yeast -1.1%, FUS yeast rescue inactive, TDP43 rescue 7.6%, Abeta rescue inactive and aSyn yeast inh 0.0%.
COc1cccc(OCC(=O)NC2CC(=O)N(c3cccc(OC)c3)C2)c1 (stereo not given) was read as FUS yeast rescue inactive, TDP43 rescue 9.5% and Abeta rescue inactive.
COc1ccc(C(=O)NCCC2=CCCCC2)cc1OC1CCN(C(C)C)CC1 was read as Mito fusion yeast 1.6%, FUS yeast rescue inactive, TDP43 rescue -6.8%, Abeta rescue inactive and aSyn yeast inh -3.5%.
`O=C(c1ccc2c(c1)OCO2)N1CCC(Oc2cccnc2)CC1` gave FUS yeast rescue inactive.
For COc1cc(C(=O)Nc2cc3c(cc2N2CCCCC2)n(C)c(=O)n3C)cc(OC)c1OC the results were Mito fusion yeast 12.6µM*, FUS yeast rescue inactive, TDP43 rescue 0.2%, Abeta rescue inactive and aSyn yeast inh 0.8%.
Screening COc1ccc2c(c1)OC[C@H]1[C@H]2N2C(=O)CN(CCc3c[nH]c4ccccc34)C(=O)[C@@]2(C)[C@H]1c1ccccc1 returned Mito fusion yeast -2.8%, FUS yeast rescue 22.4µM*, TDP43 rescue -7.5%, Abeta rescue inactive and aSyn yeast inh -0.8%.
For CN1CCN(c2nc3cc(C(F)(F)F)ccc3n3cccc23)CC1 the results were Mito fusion yeast 18.4µM*, FUS yeast rescue inactive, TDP43 rescue -6.6%, Abeta rescue inactive and aSyn yeast inh -3.3%.
N#Cc1c(N)c(C#N)c(-c2ccc3c(c2)OCO3)c2c1CCCC2 was read as Mito fusion yeast -0.4%, TDP43 rescue 5.4%, Abeta rescue inactive and aSyn yeast inh -0.4%.
Cc1coc2cc3oc(=O)c(CCC(=O)N4CCCCC4)c(C)c3cc12 was read as FUS yeast rescue inactive, TDP43 rescue 22.4µM* and Abeta rescue inactive.
`CC(C)(C)N1C(=O)[C@H]2[C@@H](c3ccc(Br)cc3)N3C(=O)N(c4cccc(Cl)c4)C(=O)[C@@]3(Cc3ccccc3)[C@H]2C1=O` gave Mito fusion yeast 7.2%, FUS yeast rescue 12.6µM*, TDP43 rescue -0.4%, Abeta rescue inactive and aSyn yeast inh 10.5%.
For COCC(=O)N1CC[C@H]2[C@@H]1c1cc(-c3cccc(OC)c3)ccc1N(C)[C@H]2CO the results were FUS yeast rescue inactive.
Screening COc1ccc(C(=O)/C=C/C(=O)N(Cc2ccc3c(c2)OCO3)C(C(=O)NC2CCCCC2)c2ccncc2)c(O)c1 (stereo not given) returned Mito fusion yeast 23.9%, TDP43 rescue inconclusive, Abeta rescue inactive and aSyn yeast inh inconclusive.
`CN(C)c1ccc(C=NC2CCc3ccccc32)cc1` (stereo not given) gave aSyn yeast inh -5.5%.
`O=C(COc1ccc(Cl)cc1)c1ccc(O)cc1O` gave Mito fusion yeast 11.8%, FUS yeast rescue inactive, TDP43 rescue -21.8%, Abeta rescue inactive and aSyn yeast inh -8.2%.
`Cc1ccc(C(=O)N(C)[C@H]2C[C@H]3c4[nH]c5c(-c6ccc7c(c6)OCO7)cccc5c4CCN3C[C@H]2[C@H](C)O)cc1` gave FUS yeast rescue inactive.
Screening CN(C)c1ccc(/C=C/c2c[n+](C)cc3ccccc23)cc1 returned aSyn yeast inh -2.6%.
COC(=O)[C@]12CCCCC=C1N(CCc1ccc(OC)c(OC)c1)C(=O)[C@H](CC(=O)NCc1cccc(C(F)(F)F)c1)C2 was read as FUS yeast rescue 4.47µM*, TDP43 rescue 1.2%, Abeta rescue inactive and aSyn yeast inh 3.0%.
Screening CCOc1ccccc1C(=O)Nc1ccccc1-c1ccccc1 returned Mito fusion yeast inconclusive, TDP43 rescue inconclusive, Abeta rescue inactive and aSyn yeast inh 6.5%.
Screening C=CC[C@@H](CC(=O)N[C@H](CO)Cc1ccccc1)C(=O)N[C@H](COC(=O)[C@@H](CC=C)CC(=O)OC(C)(C)C)Cc1c[nH]c2ccccc12 returned FUS yeast rescue inconclusive, TDP43 rescue -0.8%, Abeta rescue inactive and aSyn yeast inh -1.9%.
Screening Cc1ccc(C(=O)C(O)C(c2ccc(C)cc2)N2CCCCC2)cc1 (stereo not given) returned Mito fusion yeast -2.1%, FUS yeast rescue inactive, TDP43 rescue -12.3%, Abeta rescue inactive and aSyn yeast inh -4.0%.
Cn1c(-c2c(N)n(C3CCCC3)c3nc4ccccc4nc23)nc2ccccc21 was read as Mito fusion yeast 3.3%, FUS yeast rescue inconclusive, TDP43 rescue 12.6µM*, Abeta rescue inactive and aSyn yeast inh -8.6%.
For COc1ccc(-c2ccc(C(=O)Nc3cccc(NS(C)(=O)=O)c3)c3occc23)c(C)c1 the results were FUS yeast rescue inconclusive, TDP43 rescue 14.1µM*, Abeta rescue inactive and aSyn yeast inh -7.0%.
Screening COc1ccc(C(=O)c2ccc(Cl)cc2)cc1 returned Mito fusion yeast 0.8%, FUS yeast rescue inactive, TDP43 rescue -8.6%, Abeta rescue inactive and aSyn yeast inh -13.3%.
`COc1ccc(-c2ccc(C(=O)Nc3cccc(F)c3)c3occc23)c(C)c1` gave FUS yeast rescue inactive, TDP43 rescue 26.0%, Abeta rescue inactive and aSyn yeast inh -16.7%.
Screening COc1ccc(NC(=O)C2Cc3c(-c4cccc(F)c4)ccnc3O2)cc1 (stereo not given) returned FUS yeast rescue inactive, TDP43 rescue 22.4µM*, Abeta rescue inactive and aSyn yeast inh inconclusive.
For CCc1nnc(NC(=O)CSc2nnc(-c3ccccc3O)n2CC)s1 the results were Mito fusion yeast -2.4%, FUS yeast rescue inactive, TDP43 rescue -8.1%, Abeta rescue inactive and aSyn yeast inh 0.0%.
